# Laboratory results as given in PubChem BioAssay AID1259415 (National Center for Advancing Translational Sciences (NCATS), 2018).
# In all, about 410,000 compounds went through this assay and about 18,000 (4.4%) were called active. Another 7% or so got no clear call; they are omitted. This is one part of a sample in which actives are shown more often than they occur. A number with no mark means an inactive call. No stated cut-off is given here; in the data, active means activity change below about -60%; inconclusive means no clear call, values can overlap the other calls; inactive means above about -39%.
# Assay: qHTS Assay for inhibitors of the human cytomegalovirus (HCMV)
# Conditions: HFF cells, HCMV-luciferase reporter, 72 h; at 57.5 µM; hits give low values
# Text: NCGC Assay Overview: Infection with human cytomegalovirus (HCMV) continues to pose significant threats for pregnant women and immunocompromised hosts. HCMV causes serious morbidity and mortality in transplant recipients, and congenital HCMV is the leading infectious cause of mental retardation and deafness in children. In the 1990s, the annual costs associated with the disease burden of congenital CMV were estimated at around $2 billion. A HCMV vaccine is not available yet and HCMV therapies result in intolerable side effects and emergence of drug resistant viruses. […] Towards this goal we have developed and characterized a luciferase HCMV reporter that was initially used in 96 well plates and then optimized to 1536-well plates for utilization in screening of the MLSMR collection, the NGCG diversity collection and the NCGC Pharmaceutical Collection of approved and investigational drugs.
# NCGC Assay Protocol Summary:
# This is a cell-based assay for HCMV inhibition in HFFs cells. The screening used 2 compound doses and the HCMV-luciferase at MOI of 1 PFU/cell. Cells were treated and infected with HCMV. At 72 h post infection cell lysates were collected and luciferase activity was determined using the Glomax-Multi + Detection System (Promega, Madison, WI). Data were normalized to the controls for basal activity (buffer only) and known HCMV inhibitors Salinmoycin.
# 1536-well assay protocol for the assay:
# (1) Add 3 ul CMV/HFF cell culture. 1000 cells/well in DMEM nirmal media.
# (2) Incubate 16 hr at 37C.
# (3) Add 23 nl control compound, 10uM of Salinomycin.
# (4) Add 23 nl compounds in DMSO solution.
# (5) Add 3 ul CMV suspension. Final 1 puf/ul, Virus stock 2000pfu/ul
# (6) Incubate 72 hrs at 37C.
# (7) Add 4 ul OneGlo Luc Reagent.
# (8) Incubate 5 min at room temperature.
# On the % scale 0 is the no-effect control and ±100 the full control effect.
row,Compound,"activity change, negative = inhibition"
1,O=C(CC(O)(C(F)(F)F)C(F)(F)F)Nc1ccc(Cl)c(Cl)c1,-103% (active)
2,O=C(O)CN1c2cccc3cccc(c23)S1(=O)=O,24.9%
3,COc1ccc(CNC(=O)COc2cccnc2[N+](=O)[O-])cc1,1.06%
4,O=C(Nc1nc2c(s1)CCCC2)c1ccccc1F,-68.5% (active)
5,NC(=O)Nc1ccc(C(=O)OCC(=O)NC2CCCc3ccccc32)cc1 (centres undefined),-25.3%
6,O=C(NCCCN1CCN(c2cccc(Cl)c2)CC1)c1nnc(Cc2ccc(F)cc2Cl)o1,-14.1%
7,CCn1c(SCC(=O)NC2CC2)nnc1-c1ccccn1,-72.6% (active)
8,CCc1nc2onc(C)c2c(=O)n1CC(=O)O,9.29%
9,CN(c1ccccc1)S(=O)(=O)c1cc(C(=O)N2CCN(c3ncccn3)CC2)ccc1Cl,-61.7% (active)
10,O=C(CSc1oc(-c2ccco2)nc1S(=O)(=O)c1ccc(Cl)cc1)c1ccccc1,-0.0708%
11,CCOC(=O)c1ccc(-c2ccc(/C=C(\C#N)C(=O)Nc3ccc(OCC)cc3)o2)cc1,4.93%
12,COc1cccc(C(=O)N(Cc2cccc(Cl)c2)Cc2ccco2)c1,-7.17%
13,CCc1ccccc1NC(=O)N1CCC2(CC1)Oc1ccccc1C(=O)N2Cc1ccccc1F,6.91%
14,CCCOc1ccc(C(=O)C(CCC(CNCC)C(=O)c2ccc(OCCC)cc2)CNCC)cc1 (centres undefined),-96.5% (active)
15,COc1ccc(CCNC(=O)CC2SC(=Nc3cc(C)cc(C)c3)NC2=O)cc1OC (centres undefined),37.9%
16,Cc1ccc(NC(=O)c2ccc(Cl)nc2)cc1S(=O)(=O)N1CCOCC1,-8.05%
17,COc1cccc(CNC(=O)Cn2c(=O)c3cccn3c3ccc(F)cc32)c1OC,44.7%
18,COc1cc(-c2noc(C3CCCN(S(=O)(=O)c4cccc(Cl)c4)C3)n2)cc(OC)c1OC (centres undefined),41.5%
19,Cn1c(CNC(=O)c2ccco2)nnc1SCC(=O)N1CCN(c2ccccc2)CC1,9.34%
20,CCOc1ccc(C(=O)N2CCN(CCc3ccccn3)CC2)cc1,7.37%
21,COc1cc(C2c3c(oc4ccccc4c3=O)C(=O)N2c2nc(C)c(C)s2)ccc1O (centres undefined),-20.1%
22,CC1=C(C)CC(C(=O)NC(C)CCc2ccccc2)C(C(=O)O)C1 (centres undefined),16.1%
23,CCc1ccc(NC(=O)CCS(=O)(=O)c2cc3c(cc2Cl)NC(=O)CO3)cc1,4.24%

row,Compound,"activity change, negative = inhibition"
1,Oc1cccc(C2c3[nH]c4ccccc4c3CCN2Cc2cnn(-c3ccccc3)c2)c1 (centres undefined),19.4%
2,COc1cccc(OC)c1C(=O)OCC(=O)/C(C#N)=C(\C)N,-27.5%
3,COc1ccccc1C(=O)OCC(=O)NCCNC(=O)COC(=O)c1ccccc1OC,-25.9%
4,Cc1cccc(CN2CCN(C3CN(Cc4ccccc4)S(=O)(=O)C3)CC2)c1 (centres undefined),-24.1%
5,CC1CCN(Cc2nc3c(c(=O)n(C)c(=O)n3C)n2CCc2ccccc2)CC1,-62.3% (active)
6,O=S(=O)(NCCS(=O)(=O)N1CCN(c2ccccc2)CC1)c1ccc(Cl)cc1,-35.4%
7,Cc1cc(C)cc(-n2ccnc2SCC(=O)Nc2nc3ccccc3s2)c1,-5.53%
8,Cc1nn(-c2ccc([N+](=O)[O-])cc2)c(N)c1-c1ccccc1,-65.4% (active)
9,CCC(C)Nc1oc(-c2ccc(COc3ccc(Cl)cc3)o2)nc1C#N (centres undefined),-28.6%
10,Cc1ccc(OCC(=O)N2CCN(C(=O)c3cccnc3)CC2)cc1,-12.6%
11,CC1=C(c2ccc(C)c(C)c2)S(=O)(=O)NC1=NCc1ccccc1Cl,-23%
12,CCn1cc2nc(SCc3ccccc3Cl)n(CCc3ccccc3)c(=O)c2n1,-14.7%
13,CC(C)(C)C(=O)CSc1ccc(S(=O)(=O)N2CCCC2)cn1,0%
14,O=C1CC(c2nnc(Cc3ccc(Cl)cc3)o2)CN1c1ccccc1 (centres undefined),-4.62%
15,CCOc1ccc(OCC)c(NC(=O)c2c(C)nn(-c3ccccc3)c2-n2cccc2)c1,-28.6%
16,CCN(CC)C(=O)c1ccc(NC(=O)c2cc(-n3cnnc3)ccc2Cl)cc1,34.8%
17,CCN(CC)c1nn2c(=O)c(C(=O)NCCc3ccccc3)cnc2s1,3.6%
18,Cc1cccc(CN2CCN(C3CN(Cc4cn(Cc5cc(C)cc(C)c5)nn4)S(=O)(=O)C3)CC2)c1 (centres undefined),-101% (active)
19,CCOC(=O)c1c(C)[nH]c2c1-c1ccccc1C(=O)C2=O,-99.7% (active)
20,Cc1ccc(-n2nc(C)c(C(=O)O)c2-n2cccc2)cc1,3.17%
21,CCC(C)NC(=O)c1nn(C)c(=O)c2ccccc12 (centres undefined),29.9%
22,Cc1ccc2oc(C(=O)Nc3ccc(S(=O)(=O)N4CCCCCC4)cc3)cc(=O)c2c1,5.06%
23,Cc1ccc(Cn2cc(CCC(=O)NCc3ccc(OC(C)C)cc3)c3ccccc32)cc1,4.19%

row,Compound,"activity change, negative = inhibition"
1,COc1cccc(NC(=S)NC(=O)c2c(Cl)c(C)nn2C)c1,12.6%
2,Cc1cc(NC(=O)/C=C/C(=O)N(c2ccccc2C)C(C(=O)NC2CCCC2)c2ccc(F)cc2)no1 (centres undefined),-73.5% (active)
3,COCCNC(=O)c1ccc(N2CCC3(CC2)OCCO3)c([N+](=O)[O-])c1,-4.44%
4,CCc1cccc(C)c1Nc1c(-c2ccc(N(C)C)cc2)nc2ncccn12,-14.5%
5,OCCN1CCN(c2ncnc3c2ncn3[C@H]2CN(Cc3ccco3)C[C@@H](CO)O2)CC1,-21.8%
6,Cc1ccc(C)c(N2CCN(S(=O)(=O)c3ccc4c(c3)C(C(C)C)C(=O)N4)CC2)c1 (centres undefined),-24.7%
7,Cc1nnc(SCC(=O)N(C(C)C)C(C)C)nc1C,-39.9%
8,O=C(N/N=C/c1cccc2cccnc12)[C@H]1C[C@@H]1c1ccccc1,20.4%
9,CCN(C(=O)CN1CCN(Cc2ccccc2)CC1)c1c(N)n(Cc2ccccc2)c(=O)[nH]c1=O,3.73%
10,O=C(c1ccccc1)N1CC(=O)N2[C@@H](CO)[C@@H](c3ccc(Br)cc3)[C@@H]2C1,14.7%
11,CSc1ncnc2c1ncn2CC(=O)C1CCC2C3CCC4=CC(=O)CCC4(C)C3CCC12C (centres undefined),-83% (active)
12,Cc1nc2nc(C)c(NS(=O)(=O)c3ccc(C(C)(C)C)cc3)c(=O)n2[nH]1,2.48%
13,CC(=O)NCC(=O)N1CCCC(C(=O)c2ccc3c4c(cccc24)CC3)C1 (centres undefined),2.3%
14,CCn1cc(CN2CCC(C(=O)Nc3cccc(-c4cccc(Cl)c4)c3)CC2)cn1,-97.6% (active)
15,O=C1OCC2=C1C(c1ccc(Cl)cc1)c1cc3c(cc1O2)OCO3 (centres undefined),37.6%
16,Cc1cc(C)cc(Oc2nc3c(C)cccn3c(=O)c2/C=C(\C#N)C(=O)NC2CCS(=O)(=O)C2)c1 (centres undefined),44.8%
17,CCN(CC(=O)Nc1c(F)cccc1F)C(=O)CN1c2cccc3cccc(c23)S1(=O)=O,-81.2% (active)
18,COc1ccccc1Oc1ccc(S(=O)(=O)Nc2cccnc2)cc1,-79.4% (active)
19,COc1cc(CNC(=O)c2cc3n(n2)CCCN(Cc2cccc(F)c2)C3=O)cc(OC)c1OC,-12.3%
20,Cc1nn(CC(=O)NCCc2ccccc2)c(=O)c2c1sc1ccccc12,0.0704%
21,Cc1cc(C(=O)CCl)c(C)n1CC1COc2ccccc2O1 (centres undefined),-96.1% (active)
22,CCOc1ccc(N2C(=O)CC(N(CCc3ccc(OC)c(OC)c3)C(=S)Nc3ccccc3)C2=O)cc1 (centres undefined),-67.5% (active)
23,COc1ccc2[nH]c3c(c2c1)CCN1C(=O)C(CC(=O)NCc2cccc(C(F)(F)F)c2)C[C@H](C(=O)N2CCOCC2)[C@@]31C (some centres undefined),-2.74%

row,Compound,"activity change, negative = inhibition"
1,COc1cccc(C(=O)NC2(C(F)(F)F)C(=O)Nc3c2c(=O)[nH]c(=O)n3-c2ccc(C)cc2)c1 (centres undefined),23.5%
2,CNS(=O)(=O)c1ccc(N2CCCC2=O)c([N+](=O)[O-])c1,-21%
3,CCc1ccc(-n2nc(C)c3c(C)cc(=O)n(CC(=O)Nc4ccc(F)cc4C)c32)cc1,5.24%
4,Cc1ccc(CN2CCC(CNC(=O)c3cnn(-c4ccccc4Cl)c3C3CCN(C(=O)OC(C)(C)C)CC3)CC2)cc1,-65.8% (active)
5,CN(C)CC1Oc2ccccc2OC1(O)c1ccccc1 (centres undefined),-104% (active)
6,CC1(C(=O)NS(=O)(=O)c2ccccc2)CCN1C(=O)C/C=C/c1ccccc1 (centres undefined),19.5%
7,CNC(=O)c1ccc(-c2nc(CN3CCc4ccccc43)c(C)o2)cc1,18.4%
8,Cc1cccc(N2CCN(C(=O)c3cc4c(=O)[nH]c5ccccc5c4n3C)CC2)c1C,-65.2% (active)
9,N#Cc1cc([N+](=O)[O-])ccc1NCC1CCCO1 (centres undefined),11.1%
10,CCC(=O)N1N=C(c2ccc(OC)cc2)CC1c1cn(-c2ccccc2)nc1-c1cccs1 (centres undefined),-16.7%
11,O=C(O)c1ccc(Nc2nc(-c3ccccc3)c3cc(Br)ccc3n2)cc1,27.8%
12,COCCCNC(=O)[C@H]1N2C(=O)c3ccccc3C2SC1(C)C (some centres undefined),36.2%
13,CC(C)[C@@H](C(=O)OCC(=O)c1ccc2c(c1)NC(=O)CO2)N1C(=O)c2ccccc2C1=O,43.1%
14,O=C(CCc1nc(CN2CCN(S(=O)(=O)c3ccc(Cl)cc3)CC2)no1)N1CCCCC1,30.2%
15,CCn1cc(C(=O)NCc2ccccc2)c(=O)c2cc(S(=O)(=O)N3CCCCC3)ccc21,1.38%
16,COc1cc(OC)c(OC)cc1/C=C/c1nc2cc3ccccc3cc2c(=O)n1-c1ccc(F)c(Cl)c1,11%
17,Cc1ccc(N(CC(=O)NCC(C)c2ccccc2)S(=O)(=O)N(C)C)cc1 (centres undefined),-6.91%
18,COc1ccccc1NC(=O)C1CCN(C(=O)c2ccc(C(C)(C)C)cc2)CC1,28.4%
19,Cn1cc(-c2ccccc2)cc(C#N)c1=O,-1.91%
20,Cc1cccc(N=C2NC(=O)/C(=C/c3cn(C)c4ccccc34)S2)c1,-80% (active)
